These results are taken from the supplement of paper PMC13380429.

The test system of this experiment is Vero E6 infected with SARS-CoV-2. Briefly: SARS-CoV-2 infection rate relative to infected DMSO; higher = more infection, active = 60 or less. The settings on record: 24 h.
`O=C1N=C2SCCN2C(=O)C1Cc1ccc(Cl)cc1` (stereo not drawn) [nuclomedone] (10 µM): the SARS-CoV-2 infection rate is 99% (inactive). With `Cc1ccc(-c2nn(C(C)(C)CNC(=O)c3ncccc3C)c3ncnc(N)c23)cc1` [WEHI-345-analog] (0.833333 µM) the figure was 122% (inactive); with `CNCCC=C1c2ccccc2C=Cc2ccccc21` [norcyclobenzaprine] (10 µM), 81% (inactive). `CCOC(=O)c1ccc(O)cc1` [ethyl-paraben] (10 µM): the SARS-CoV-2 infection rate was 104% (inactive). With `CC(O)c1cc(C(=O)N[C@@H](C)Cn2ccc(-c3ccc(C#N)c(Cl)c3)n2)n[nH]1` (stereo partly drawn) (10 µM), the SARS-CoV-2 infection rate is 106% (inactive). On to `NC(=O)c1ccc(F)c2c1C[C@@H](N(C1CCC1)C1CCC1)CO2` [robalzotan] (10 µM), for which the SARS-CoV-2 infection rate was 100% (inactive). Next, `CC(=O)Oc1cc(C(F)(F)F)ccc1C(=O)O` [triflusal] (10 µM): 102% (inactive); `CCC[C@@H]1C[C@@H](C(=O)N[C@@H]([C@H]2O[C@H](SC)[C@H](O)[C@@H](O)[C@H]2O)[C@@H](C)O)N(C)C1` [lincomycin] (10 µM): 105% (inactive); `COc1cccc(C2(O)CCCCC2CN(C)C)c1` (stereo not drawn) (10 µM): 104% (inactive). Next, `COC(=O)[C@]12CCC(C)(C)C[C@H]1[C@H]1C(=O)C=C3[C@@]4(C)C=C(C#N)C(=O)C(C)(C)[C@@H]4CC[C@@]3(C)[C@]1(C)CC2` [Bardoxolone Methyl] (10 µM): 107% (inactive).

Regarding `CN1C(C(=O)Nc2ccccn2)=C(O)c2ccccc2S1(=O)=O` [piroxicam] (10 µM), the SARS-CoV-2 infection rate was 98.5% (inactive). `Cc1nnc(C(C)C)n1C1C[C@H]2CC[C@@H](C1)N2CC[C@H](NC(=O)C1CCC(F)(F)CC1)c1ccccc1` (stereo in doubt) [maraviroc] (10 µM): the SARS-CoV-2 infection rate is 112% (inactive). With `CNCC(=O)O` [sarcosine] (10 µM) the figure was 108% (inactive); with `COc1ccc(Cl)c(Nc2nc3ccccc3nc2NS(=O)(=O)c2cccc(NC(=O)C(C)(C)N)c2)c1` [pilaralisib] (10 µM), 103% (inactive).

Regarding `C[C@H]1NCc2cc(-c3ccc4c(=O)c(C(=O)O)cn(C5CC5)c4c3OC(F)F)ccc21` [garenoxacin] (10 µM), the SARS-CoV-2 infection rate is 102% (inactive). Next, `C[C@@H]1c2ccccc2CN1CC1=NCCN1` (racemic) (10 µM): 92.5% (inactive). Next, `COCCCOc1cc(C[C@@H](C[C@H](N)[C@@H](O)C[C@H](C(=O)NCC(C)(C)C(N)=O)C(C)C)C(C)C)ccc1OC` [aliskiren-hemifumarate] (10 µM): 110% (inactive); `O=c1ncn2nc(Sc3ccc(F)cc3F)ccc2c1-c1c(Cl)cccc1Cl` (10 µM): 108% (inactive). With `C[C@]1(c2nc3c(C(N)=O)cccc3[nH]2)CCCN1` [veliparib] (10 µM) the figure was 109% (inactive); with `COc1cc2ncnc(Nc3ccc(F)c(Cl)c3)c2cc1NC(=O)/C=C/CN1CCCCC1` [dacomitinib] (0.833333 µM), 103% (inactive); with `COc1cc(OC)c(NC(=O)Nc2cc(C)on2)cc1Cl` (10 µM), 87% (inactive). Turning to `CC(=O)N[C@@H](CS)C(=O)O` [acetylcysteine] (10 µM), the SARS-CoV-2 infection rate is 95.5% (inactive). Next, `O=C(NCc1ccc(F)cc1)N1CCN2C(=O)OC(c3ccccc3)(c3ccccc3)[C@@H]2C1` (racemic) (10 µM): 97% (inactive); `COc1ccnc2[nH]cc(C(=O)C(=O)N3CCN(C(=O)c4ccccc4)C[C@H]3C)c12` (10 µM): 99% (inactive); `O=C1NC(=O)/C(=C/c2cccc(C(F)(F)F)c2)S1` (10 µM): 106% (inactive). With `Cc1c(C)c2c(c(C)c1O)CCC(C)(COc1ccc(CC3SC(=O)NC3=O)cc1)O2` (stereo not drawn) [troglitazone] (10 µM) the figure was 89% (inactive). Regarding `COc1cc(C(=O)N2CCC(N3CCN(C)CC3)CC2)ccc1Nc1ncc2c(n1)N(C)c1ccccc1C(=O)N2C` (0.833333 µM), the SARS-CoV-2 infection rate is 100% (inactive). Next, `CCCCC(=O)O[C@H]1CC[C@H]2[C@@H]3CCc4cc(O)ccc4[C@H]3CC[C@]12C` (10 µM): 89% (inactive).
